Reference: PubChem BioAssay (Tox21)
Results filed as inconclusive are left out. Values without a mark were called inactive. The call rests on the fitted dose curve; in most records, active means well fitted cell-killing curve with a large enough effect in the repeat runs; inconclusive means weak or mixed curves, or effect the other way; inactive means no such curve, though single readings can be large or run the other way.

experiment: qHTS assay to identify small molecule antagonists of the glucocorticoid receptor (GR) signaling pathway - cell viability counter screen (AID 720693); conditions: GR-bla HeLa viability, CellTiter-Glo luminescence, 18 h, with 5 nM dexamethasone present; series mostly up to 58.5 µM; viability change, negative = cytotoxic: at the top concentration; further: nearly all actives have a fitted effect of over 55% in size
Source text: National Center for Advancing Translational Sciences [NCATS]
NIH Chemical Genomics Center [NCGC]
U.S. Environmental Protection Agency [EPA]
National Institutes of Environmental Health Sciences [NIEHS]
National Toxicology Program [NTP]
U.S. Food and Drug Administration [FDA]
The Glucocorticoid receptor (GR) is one of the members of the nuclear receptor family of ligand-dependent transcription factors. GR plays a critical role in carbohydrate, protein and lipid metabolisms and programmed cell death. CellSensor GR-bla HeLa cell line (Invitrogen) contains a beta-lactamase reporter gene under the control of the glucocorticoid response element stably integrated into HeLa cells, a cervical cancer cell line that expresses glucocorticoid receptor. The activation of the reporter gene under culture conditions can be detected by fluorescence intensity. This cell line has been used to screen the Tox21 10K compound library and to identify the compounds that inhibit the GR signaling. The cytotoxicity of the Tox21 compound library against the GR-bla HeLa cell line was tested in parallel by measuring the cell viability using CellTiter-Glo assay in the same wells.
Tox21 Assay Protocol Summary:
The GR-bla HeLa cells were dispensed at 1500 cells/5 ul/well in 1536-well black wall/clear bottom plates using a Multidrop Combi (ThermoFisher Scientific, Waltham, MA) dispenser. After the assay plates were incubated at a 37 C/5% CO2 incubator for 4 hours, 23 nL of compounds dissolved in DMSO, positive controls or DMSO only was transferred to the assay plate by a pintool station (Kalypsys, San Diego, CA), followed by addition of 1 uL of dexamethasone (5 nM, final concentration in the well). The plates were incubated at 37 C for 18 hours. After 1 uL of LiveBLAzerTM B/G FRET substrate was added using a Flying Reagent Dispenser (Aurora Discovery, San Diego, CA), the plates were incubated at room temperature (RT) for 2 hours, and fluorescence intensity was measured by an Envision plate reader (PerkinElmer, Shelton, CT). After measurement of bla assay, 3 ul CellTiter-Glo (Promega, Madison, WI) was added to measure the cytotoxicity and the plates were then incubated at RT for 30 min. The luminescence was measured using a ViewLux (Perkin Elmer) plate reader.
On the % scale 0 is the no-effect control and ±100 the full control effect.

Compound | viability change, negative = cytotoxic
O=C(OCC(COC(=O)c1cccnc1)(COC(=O)c1cccnc1)COC(=O)c1cccnc1)c1cccnc1 | -7.36%
O=S(=O)(O)c1cc(O)c2ccc(Nc3ccccc3)cc2c1 | 18.9%
C=C1CC/C=C(\C)CC[C@@H]2[C@@H]1CC2(C)C | -2.8%
Brc1ccc(-c2ccccc2)cc1 | 4.55%
CC(=O)NCCCCCC(=O)O | 8.35%
Nc1ccc2cc(S(=O)(=O)O)cc(O)c2c1 | -5.63%
C=C(C)C(=O)OCC(C)(C)COC(=O)C(=C)C | 4.22%
CNS(=O)(=O)CCc1ccc2[nH]cc(C3CCN(C)CC3)c2c1 | -1.07%
CCc1ccc(C=O)cc1 | -5.48%
CCCCCCCCC1CCC(=O)O1 (stereo not given) | 1.37%
CC(C)N(c1ccccc1)C(C)C | 12.8%
Cc1cccc2nccnc12 | -3.16%
Nc1ncnc(Nc2ccccc2)n1 | 5.55%
CC(=O)c1ccc2c(c1)Cc1ccccc1-2 | -17.6%
CCCN1C[C@H](CSC)C[C@@H]2c3cccc4[nH]cc(c34)C[C@H]21 | 24%
O=C1c2ccccc2C(=O)N1CCl | -0.717%
Cc1cc(NC(=O)C2=C(O)c3ccccc3S(=O)(=O)N2C)no1 | 6.31%
CC(C)(C)c1n[nH]c(=S)n(N)c1=O | 7.99%
CO[C@@H]1[C@@H](OC(N)=O)[C@@H](O)[C@H](Oc2ccc3c(O)c(NC(=O)c4ccc(O)c(CC=C(C)C)c4)c(=O)oc3c2C)OC1(C)C | -1.91% [at 27 µM]
C=C(C)C1CCC(C)(O)CC1 (stereo not given) | 12.8%

Compound | viability change, negative = cytotoxic
CC(C)(C)OC(=O)c1ccc(O)cc1 | -0.943%
Cc1ccc(S(=O)(=O)O)c(C)c1 | 6.01%
CC(CN)CC(C)(C)CCN (stereo not given) | 9.49% [at 78.9 µM]
CN=C(NC#N)Nc1ccc(C2=NNC(=O)CC2C)cc1 (stereo not given) | 17.6%
C=CCCCCCCCCCCCC | -0.235%
CC/C=C\CC1=C(C)CCC1=O | 7.02%
OCCN(CCO)c1cccc(Cl)c1 | 5.35%
CC(=O)CCCCn1c(=O)c2c(ncn2C)n(C)c1=O | 3.24% [at 27 µM]
CCCCCCCCOS(=O)(=O)O | 1.64%
Cc1c(I)c(=O)n(-c2ccccc2)n1C | 1.08%
CCOC(=O)[C@H](CCc1ccccc1)N[C@@H](C)C(=O)N1C(=O)N(C)C[C@H]1C(=O)O | 7.36%
CCCCNC1CC(C)(C)NC(C)(C)C1 | -1.31%
Nc1cccc(O)c1 | -14.7% [at 78.9 µM]
C=C(C)C(=O)OCc1ccccc1 | -7.72%
c1ccc2c(c1)ccc1c3ccccc3ccc21 | 0.26%
COCCOCCOCCOCCO | -11.6%
CC(S)C(=O)NCC(=O)O (stereo not given) | 14.5%
O=C(NCCc1c[nH]c2ccccc12)c1cccnc1 | 1.13%
CN(CCOc1ccc(NS(C)(=O)=O)cc1)CCc1ccc(NS(C)(=O)=O)cc1 | -13.2%
C=CC(OCC)OCC | -1.35%
